Data on 18 compounds can be found in PubChem BioAssay AID434927 (Sanford-Burnham Center for Chemical Genomics, 2010).

Structures are written as SMILES. A number with no mark means an inactive call. Calls of active or inactive are those of the source.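 The calls were made as follows: active = inhibition above about 23% in any of six single-dose repeats (limit read from the data); inactive = the rest.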

Sequence of Intestinal-type alkaline phosphatase (Homo sapiens) (P09923 whole entry, looked up): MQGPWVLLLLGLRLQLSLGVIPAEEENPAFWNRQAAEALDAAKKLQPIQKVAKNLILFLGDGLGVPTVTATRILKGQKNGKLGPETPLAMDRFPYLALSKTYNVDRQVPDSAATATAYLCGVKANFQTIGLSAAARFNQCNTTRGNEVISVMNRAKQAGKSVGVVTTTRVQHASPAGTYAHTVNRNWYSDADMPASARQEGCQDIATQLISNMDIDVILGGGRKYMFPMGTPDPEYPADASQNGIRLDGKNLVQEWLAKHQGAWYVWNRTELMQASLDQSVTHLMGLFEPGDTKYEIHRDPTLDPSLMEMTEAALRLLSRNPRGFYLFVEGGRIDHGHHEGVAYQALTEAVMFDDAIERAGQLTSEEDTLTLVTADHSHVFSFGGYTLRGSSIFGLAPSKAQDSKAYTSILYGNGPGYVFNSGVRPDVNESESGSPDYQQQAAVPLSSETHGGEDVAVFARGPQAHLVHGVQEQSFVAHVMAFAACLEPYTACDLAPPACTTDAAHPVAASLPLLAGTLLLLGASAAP

The assay addresses Intestinal-type alkaline phosphatase (Homo sapiens) (UniProt P09923). The assay can be described thus: suppression of intestinal alkaline phosphatase activity – biochemical, luminescence, single concentration, uHTS hits, confirmation (AID 434927).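 Also: plate controls were DMSO wells with enzyme for no effect and wells lacking enzyme for full effect.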 The note with it: purified human IAP, CDP-Star luminescence, 30 min; at 8.3 µM; stronger effect = higher value.
For `COc1ccc(OC)c(NC(=O)c2cc(-c3cc(C)ccc3O)n[nH]2)c1`, the inhibition (usually the relative decrease from the control value, in per cent) is -41.7%.

Take `COc1cc(/C=N\NS(=O)(=O)c2ccccc2)cc(OC)c1OC`: the inhibition is 30.7% (active).

With `N#C/C(=C(\O)c1ccco1)c1ccccn1`, the inhibition was 55.3% (active).

With `O=C1Nc2ccccc2/C1=N\N=C\c1ccc(O)c(O)c1`, the inhibition is 61.5% (active).

As to `CCOc1ccc(NC(=O)CSc2nncn2C)cc1`, the inhibition was -83.5%.

With `Cc1[nH]n(-c2nc(-c3ccccc3)cc(=O)[nH]2)c(=O)c1CCO`, the inhibition was 47.5% (active).

As for `Nc1c(N2CCCC2)cc(Cl)c2nonc12`, the inhibition is 41.3% (active).

As for `COc1ccc(NC(=O)CCN2CCN(S(=O)(=O)c3cc(Cl)ccc3OC)CC2)cc1`, the inhibition was 35.6% (active).

Regarding `CCc1ccc(/C=N/Nc2ncnc3nc[nH]c23)cc1`, the inhibition was 33.8% (active).

For `O=c1c2ccccc2nc(N/N=C/c2c(O)ccc3ccccc23)n1O`, the inhibition was -53.7%.

For the compound `CCc1nnc(NC(=O)CSc2nnc(C)c(=O)n2N)s1`, the inhibition was 41.3% (active).

In the case of `Cc1nc(S/C(=C/c2ccc(-c3ccc(Cl)cc3)o2)C(=O)O)n[nH]1`, the inhibition is -88.7%.

Turning to `O=C(Cc1coc2ccc3ccccc3c12)NCc1ccccc1`, the inhibition is 59.4% (active).

Take `COc1ccc(CC2CC(=O)N(c3ccc(C)cc3)C2=O)cc1` (stereo not drawn): the inhibition is 23.2% (active).

Consider `COc1cc(CN2CCC(n3nccc3NC(=O)CCCc3ccccc3)CC2)ccc1F`, for which the inhibition is 40.7% (active).

Take `OC1CN=C2Sc3ccccc3N2C1` (stereo not drawn): the inhibition was -100%.

With `O=c1c2cc(O)c(O)cc2oc2cc(O)c(C3OC(CO)C(O)C(O)C3O)c(O)c12` (stereo not drawn), the inhibition was -148%.

Consider `Cc1ccc(NC(=O)C2CC(=O)Nc3nc4ccccc4n32)c(C)c1` (stereo not drawn), for which the inhibition is 38.4% (active).
